Most compounds without a hit are left out; they make up all but 1.4% or so of the library.
VACV mCherry inh: vaccinia inhibition (mCherry reporter) | AID 720579 | Potency, µM (top dose mostly 36.5 µM), without a hit: at the highest dose activity change, negative = inhibition, most hits filed as inhibitors | Vaccinia virus mCherry reporter infection, fluorescence | 310,000 compounds, 0.63% hits; calls by dose curve; tested in A549 cells; note: % is set by controls: 0 for no effect and ±100 for the full control effect; nearly all actives have a fitted effect of over 35% in size
Vaccinia Venus: inhibitors of vaccinia virus (Venus reporter). Vaccinia virus Venus reporter expression, fluorescence. AID 720580. Potency, µM (doses to about 36.5 µM), for inactives: top-dose activity change, negative = inhibition, actives largely listed as inhibitors. 330,000 compounds, 0.46% hits; calls by dose curve; tested in A549 cells; note: % is set by controls: 0 for no effect and ±100 for the full control effect; nearly all actives have a fitted effect of over 30% in size
AMA1-RON2 inh: disrupts binding of P. falciparum AMA1 to RON2; AlphaScreen AMA1-biotinylated RON2 peptide binding; Potency, µM (titrated, usually from 58.2 µM), inactives show top-dose activity change, negative = inhibition, hits mostly inhibitors; 360,000 compounds, 0.2% hits; AID 720542;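 note: 0% = vehicle wells and -100% = peptide control; nearly all actives have a fitted effect of over 45% in size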
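AMA1 (3D7) with his tag at 25 nM final met compounds first, then biotinylated RON2 peptide at 25 nM; detection used donor plus acceptor beads, 10 µg/mL apiece, read by AlphaScreen after 30 min at room temperature.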
AmpC inh detg: inhibitors of E. coli AmpC beta-lactamase with detergent; AID 485294; Potency, µM (titrated, usually from 114 µM), for inactives: at the top dose activity change, negative = inhibition, hits mostly inhibitors; AmpC hydrolysis of nitrocefin, absorbance 480 nm, 0.01% Triton; 370,000 compounds, 0.041% hits;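 note: 0% = no-compound wells and -100% = no-enzyme wells; nearly all actives have a fitted effect of over 25% in size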
Target sequence (P00811 whole entry, looked up): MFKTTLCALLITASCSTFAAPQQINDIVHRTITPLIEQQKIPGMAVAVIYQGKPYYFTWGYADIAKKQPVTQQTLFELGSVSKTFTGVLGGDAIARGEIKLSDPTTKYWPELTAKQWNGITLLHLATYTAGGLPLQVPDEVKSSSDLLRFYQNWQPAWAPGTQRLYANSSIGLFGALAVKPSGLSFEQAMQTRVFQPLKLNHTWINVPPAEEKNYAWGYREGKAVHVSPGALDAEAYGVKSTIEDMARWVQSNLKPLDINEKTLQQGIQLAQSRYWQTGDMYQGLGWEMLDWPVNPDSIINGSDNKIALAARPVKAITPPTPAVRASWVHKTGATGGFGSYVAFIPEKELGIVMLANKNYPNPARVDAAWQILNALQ
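AmpC (5.3 nM in the dispensed reagent) in 20 mM phosphate pH 7.0 with 0.01% (detergent screen) or 0.0001% Triton X-100 was preincubated with compounds for 15 min at room temperature. Nitrocefin was then added from an 800 uM solution, and hydrolysis was followed at 480 nm.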
SARS PLpro yeast: blocks SARS-CoV papain-like protease in a yeast assay | S. cerevisiae expressing SARS-CoV PLpro, growth rescue | Potency, µM (highest dose often 32.9 µM), without a hit: at the highest dose activity, positive = growth rescue, actives largely listed as activators | 330,000 compounds, 0.19% hits | AID 485353; calls by dose curve; note: 0% is about no effect; nearly all actives have a fitted effect of over 55% in size
AmpC inh no detg: AmpC beta-lactamase inhibition without detergent; 330,000 compounds, 0.52% hits; AmpC nitrocefin hydrolysis, absorbance 480 nm, 0.0001% Triton; P00811; Potency, µM (highest dose often 57.1 µM), inactives show at the highest dose activity change, negative = inhibition, usual class: inhibitors;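 note: plate controls were no compound for no effect and no enzyme for full effect; nearly all actives have a fitted effect of over 20% in size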
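20 mM phosphate pH 7.0 + 0.01% (detergent screen) or 0.0001% Triton X-100; 5.3 nM AmpC reagent; cpd preinc 15 min RT; nitrocefin (800 uM stock) to start; A480 q20 s × 4 min; Activity was normalised to no-enzyme and no-compound control wells.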
The depositor's hits bear a star; i = inactive; ? = inconclusive; nt = no result given; ! = not active in a repeat; [ ] = dose if it differs, or a comment. Unless noted, calls come from the whole dose curve; as a rule, active = well fitted curve in the direction sought with a large enough effect; inconclusive = small, poorly fitted or top-dose-only effect, or another doubt; inactive = no such curve, though single readings can be large; an effect the other way counts as inactive or inconclusive. Potency is the fitted concentration of half-maximal effect.

SMILES | VACV mCherry inh | Vaccinia Venus | AMA1-RON2 inh | AmpC inh detg | SARS PLpro yeast | AmpC inh no detg
C=C1C(=O)[C@@]23[C@H](O)C[C@@H]4C(C)(C)CC[C@H](O)[C@@]4(C)[C@@H]2CC[C@@H]1[C@H]3O | ? | 2.51µM* | 19.3% | ? | -4.5% | 1.1%
Cc1ccc(-c2nc(S(=O)(=O)c3ccc(F)cc3)c(SCC(=O)NCC3CCCO3)o2)cc1 (stereo not drawn) | -6.8% | -2.3% | 2.8% | -2.6% | -33.6% | 2.1%
O=C(N/N=C/c1ccco1)c1cc(C2CC2)nc2ccccc12 | nt | nt | nt | 1.0% | -7.1% | 28.2µM*
COc1ccc(S(=O)(=O)NC(CC(=O)NC2CCCC2)c2ccco2)cc1 (stereo not drawn) | nt | -4.5% | 7.4% | 1.4% | -6.3% | 64.8%
Cc1cc(C)c2c(C)ccnc2c1 | -16.8% | -9.7% | nt | nt | nt | nt
CC(=O)C1CCC2C3CC=C4CC(SC(=N)N)CCC4(C)C3CCC12C (stereo not drawn) | ? | 15.8µM* | -4.3% | nt | nt | nt
O=C1C(Cl)=C(NCCCO)C(=O)c2ccccc21 | nt | -9.7% | -8.9% | ? | -10.3% | -14.6%
COc1ccc(C[C@@H]2OC3(C=CC(=O)C=C3)O[C@H]2Cc2ccc(OC)cc2)cc1 | ? | 10µM* | 18.0% | nt | nt | nt
CCN(CC)c1ccc(C2Nc3cccc4cccc(c34)N2)cc1 | i | -12.7% | -1.5% | -5.4% | 2.2% | -15.1%
O=c1ccc2nc3ccccc3sc-2c1 | -27.9% | ? | 14.1µM* | nt | nt | nt
O=C1C(NS(=O)(=O)c2cccs2)=C(N2CCOCC2)C(=O)c2ccccc21 | ? | -1.7% | -29.0% | 5.4% | 6.8% | -4.8%
COc1ccc(Cl)cc1C(Nc1cccnc1)c1ccc2cccnc2c1O (stereo not drawn) | 3.55µM* | ? | -57.5% | 9.3% | -7.6% | -18.1%
O=C(CCl)Nc1ccc(S(=O)(=O)NC2=NCCCCC2)cc1 | 14.1µM* | ? | -5.1% | nt | -8.5% | -12.3%
O=C(Nc1nc(-c2ccccc2)cs1)C1c2ccccc2Oc2ccccc21 | -12.6%[1.46 µM] | -14.0% | 0.0% | 5.3% | 5.2% | 0.178µM*
COc1cc2nc(N(C)C)nc(NC3CCN(C)CC3)c2cc1OC | -27.0% | ? | nt | nt | nt | nt
CCC(COC)NC(=O)c1cnn(-c2ncc3c(n2)-c2ccccc2CCC3)c1C (stereo not drawn) | -1.9% | -17.0% | nt | nt | nt | nt
Oc1c(CNc2ccccc2)cc(COCc2ccccc2)c2cccnc12 | nt | nt | nt | ? | 4.47µM*! | -32.3%
CCn1c(C)nc2cc(C(=O)NNC(=S)Nc3ccc(OC)cc3)ccc21 | ? | -26.7% | 72.4% | ? | -1.1% | -7.1%[11.4 µM]
CN1CCN(C(c2ccc(C(F)(F)F)cc2)c2ccc3cccnc3c2O)CC1 (stereo not drawn) | ? | -18.3% | -23.6% | 0.3% | -15.0% | -1.3%
CCC(C(=O)Nc1ccc(C)c(Cl)c1)n1c(=O)c(-c2ccccc2NC(C)=O)nc2ccccc21 (stereo not drawn) | -22.4% | -14.4% | nt | 30.8% | nt | nt
CN(C(=O)COC(=O)/C=C/c1cccc([N+](=O)[O-])c1)C1CCS(=O)(=O)C1 (stereo not drawn) | 1.78µM* | 2.82µM* | -2.4% | 3.1% | -0.7% | 2.6%
COC(=O)[C@@H]1CCCN1C(=O)c1cnn(-c2nccc(-c3cc(C)sc3C)n2)c1C1CC1 | i | -10.9% | nt | nt | nt | nt
O=C(N/N=C/c1cccs1)c1cccc(S(=O)(=O)Nc2ccc(Cl)cc2)c1 | ? | ? | 0.8% | -12.2% | 0.5% | 14.1µM*
Cc1c2ccncc2cc2c1[nH]c1ccccc12 | 15.8µM* | 10µM* | 4.9% | nt | nt | nt
O=C(O)c1cc(O)c2c(c1)[C@@H]([C@H]1c3cc(C(=O)O)cc(O)c3C(=O)c3c(O[C@@H]4O[C@H](CO)[C@@H](O)[C@H](O)[C@H]4O)cccc31)c1cccc(OC3O[C@H](CO)[C@@H](O)[C@H](O)[C@H]3O)c1C2=O (stereo partly drawn) | i | -18.8% | ? | ? | nt | 1.41µM*
SMILES | VACV mCherry inh | Vaccinia Venus | AMA1-RON2 inh | AmpC inh detg | SARS PLpro yeast | AmpC inh no detg
CC(=NNC(=S)N1CCCCC1)c1cccc(C)n1 | 0.316µM* | ? | -20.6% | nt | nt | nt
O=c1c(-c2c(O)cc(O)c3c(=O)cc(-c4ccc(O)cc4)oc23)c(-c2ccc(O)cc2)oc2cc(O)cc(O)c12 | 1.2% | -0.5% | -29.7% | 2.1% | 19.3% | 20µM*
Cc1ccc(C)c(SCC(=O)Nc2cccc(S(=O)(=O)NC3=NCCCCC3)c2)c1 | i | -16.6% | -7.6%[2.32 µM] | -11.3% | 3.0% | -37.5%
COC(=O)CCC(C)C1CCC2C3CC[C@H]4CC(O)CC[C@@]4(C)C3CC(O)[C@]12C (stereo partly drawn) | ? | 10µM* | nt | nt | nt | nt
CC(=O)NC(c1ccco1)c1cc(Cl)c2ccc(N(C)C)nc2c1O (stereo not drawn) | nt | nt | nt | 0.3% | 2.5% | 89.3%
Cc1ccc(CNC(=O)c2c(Nc3ccccc3C)sc(C(=O)c3ccc(F)cc3)c2N)cc1 | 11.2µM* | ? | nt | -2.1% | nt | nt
COc1cccc(/C=N/NC(=O)c2cc3c(OC)ccc(OC)c3[nH]2)c1O | ? | ? | 16.3% | -10.6% | 13.9% | 3.8%
Cc1ccc(NCc2ccc(O)c3ncccc23)cc1 | i | -9.4% | 14.4% | 7.4% | -5.0% | -22.9%
Cc1ccc(CCNC(=O)CCCn2c(=O)c3cccn3c3ccc(F)cc32)cc1 | -16.8% | -15.6% | nt | -2.0% | nt | nt
CC(=O)OC1C[C@@]2(C)C(c3ccoc3)C[C@H]3O[C@@]32[C@@]2(C)C(=O)C(O)=C3C(C)(C)C(=O)C=C[C@]3(C)C12 (stereo partly drawn) | 7.08µM* | 8.91µM* | nt | nt | nt | nt
COc1cc(C2Nc3cccc4cccc(c34)N2)cc(OC)c1O | -6.8% | -5.2% | -5.1% | -3.2% | -5.0% | 31.6µM*
Cc1ccc(-c2cn3c(n2)sc2cc(C(=O)NCCCN4CCCCCC4)ccc23)cc1 | ? | ? | nt | 4.5% | nt | nt
COc1ccc(-n2c(CNc3ccc(C)cc3)nnc2SCc2ccccc2)cc1 | ? | -23.8% | -29.7% | 4.0% | -6.2% | 26.8%
Cc1noc(C)c1COc1ccc(C(=O)NNC(=O)c2ccccc2O)cc1 | 3.55µM* | ? | 13.8% | ? | -2.5% | -16.5%

Screening data deposited in PubChem BioAssay by National Center for Advancing Translational Sciences (NCATS).
